SMILES strings stand for the structures. Hit rate of the full screen: of about 310,000 compounds, about 2,600 (0.84%) were called active. The sample holds actives, similar compounds and a random draw of the others, so the mix is not that of the screen. Unmarked numbers belong to inactive results.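 The calls were made as follows: active = fluorescence ratio B-score at or below minus 3 SD of library scores, with starting-brightness B-score within 2 SD (cut at about -4.2 in these data); inactive = the rest.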

Chain of Inward rectifier potassium channel 2 (Mus musculus) (P35561 whole entry, looked up): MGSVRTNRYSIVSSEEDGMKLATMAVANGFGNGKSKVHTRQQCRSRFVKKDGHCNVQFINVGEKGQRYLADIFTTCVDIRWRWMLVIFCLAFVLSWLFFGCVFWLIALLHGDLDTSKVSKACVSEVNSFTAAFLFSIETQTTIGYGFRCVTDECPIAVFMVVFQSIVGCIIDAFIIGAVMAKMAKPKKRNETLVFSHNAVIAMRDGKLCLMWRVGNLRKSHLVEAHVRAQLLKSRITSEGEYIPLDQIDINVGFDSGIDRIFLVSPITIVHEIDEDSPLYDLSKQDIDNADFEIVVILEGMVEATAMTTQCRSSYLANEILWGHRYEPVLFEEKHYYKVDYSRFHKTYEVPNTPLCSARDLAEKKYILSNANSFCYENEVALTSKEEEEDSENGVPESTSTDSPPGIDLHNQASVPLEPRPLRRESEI

This assay has as its target Inward rectifier potassium channel 2 (Mus musculus) (UniProt P35561). In words: inhibitors of mouse Kir2.1 inward-rectifier potassium channel (AID 1672).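 Also: channel flux triggered by added potassium and thallium sulfate stimulus; B-score of peak minus minimum fluorescence over baseline after thallium stimulus; more negative B-score means stronger Kir2.1 block with less thallium influx.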 Conditions: HEK293-Kir2.1, FluxOR thallium flux fluorescence; at 10 µM; active compounds read low.
`CCOc1cc2ccccc2cc1C(=O)Nc1ccccn1`: the B-score was 1.1. The same measure for `CCCC[C@@H]1CN=C(N)N1CCCC`: 0; for `OC(CNCc1ccc2c(c1)OCO2)COc1ccccc1` (configuration not stated): 0.51; for `CCN1CCN(c2ccc(S(=O)(=O)N3CCCCC3)cc2NC(=O)c2cccc(NC(C)=O)c2)CC1`: 0.95.

Turning to `COc1ccc(Cl)cc1NC(=O)CN(C)C(=O)c1cc(-c2cccs2)nn1-c1ccccc1`, the B-score is -0.85. `COC(=O)c1c(-c2ccsc2)oc2ccc(-c3cc(OC)c(OC)c(OC)c3)cc12`: the B-score was 0.77. As for `Cc1ccc(-c2csc(NC(=O)C3=COCCO3)n2)cc1C`, the B-score was 0.03.

Turning to `CCOC(=O)c1c(C)oc2cc(Sc3ccccc3)c(O)c(O)c12`, the B-score was 1.87. With `CC1=NCCN1S(=O)(=O)c1cccc([N+](=O)[O-])c1`, the B-score is 0. The same measure for `Cc1cc(C)cc(OCc2nnc(SCC(=O)OC3CCCCC3)o2)c1`: 2.83; for `Clc1cccc(Cl)c1OCCOCCNCc1ccccc1`: -7.4 (active); for `C=C(C)CNC(=O)c1ccc(OC2CCN(C(=O)COC)CC2)cc1`: 2.19. For `CN(c1ccccc1)S(=O)(=O)c1ccc(NC(=O)COc2ccccc2)cc1`, the B-score was -1. `Cc1sc(NC(=O)C2=COCCO2)c(C#N)c1C`: the B-score was -0.98. The same measure for `O=C(Nc1cccnc1)c1cc(Cl)ccc1Cl`: 0.72; for `O=c1[nH]c(/C=C/c2cccc(Br)c2)nc2ccccc12`: 0.39. Under `CCN(CC(=O)Nc1cc(Cl)ccc1C)C(=O)Cn1c(=O)cnc2ccccc21` stands -0.02.

For `COc1cccc(CN(C)CC(=O)Nc2ccccc2C(=O)Nc2ccccc2)c1`, the B-score was 0.2. Regarding `Cc1ccc(NC(=S)N(CCN2CCCCC2)Cc2ccco2)cc1C`, the B-score was -0.41. On to `CN1CCN(CCCCOc2ccccc2-c2ccccc2)CC1`, for which the B-score was -6.95 (active). Under `Cc1ccc(S(=O)(=O)N(Cc2cccc([N+](=O)[O-])c2)C(=O)N2CCN(C)CC2)cc1` stands 1.58; under `CCOC(=O)c1cc(C(C)C)sc1NC(=O)COC(=O)c1nccnc1N`, -0.16; under `COc1ccc(CCNCc2c(-c3ccccc3)n(C)c3ccccc23)cc1`, -10.9 (active). Regarding `CC(Nc1nc(N2CCOCC2)nc2ccccc12)c1ccccc1` (configuration not stated), the B-score was -0.41.

Take `CCOC(=O)C(C)Sc1nnc(CSc2nc3nc(C)cc(C)n3n2)o1` (configuration not stated): the B-score was 0.45. Consider `CCN1C(=O)[C@@H]2[C@@H](c3ccc(-c4cccc(Cl)c4)cc3)N3CCC[C@@]3(C(=O)OC)[C@@H]2C1=O`, for which the B-score is 0.

As to `O=C1CSC(c2ccccc2)N1c1nc(-c2ccc(Cl)cc2Cl)cs1` (configuration not stated), the B-score was 0.4. As to `CCOC(=O)c1c(C)[nH]c(C)c1S(=O)(=O)N(C)CC(=O)Nc1ccccc1C`, the B-score is -0.21. The same measure for `CCCC(C(=O)OCCN(CC)CC)(c1ccccc1)c1ccccc1`: -5.06 (active). Turning to `COc1ccc2c(c1)CCNC2Cc1ccc(OC)c(O)c1` (configuration not stated), the B-score was 1.91.

Take `N#CCCN(C(=O)COC(=O)C1CCN(c2ccc(C(F)(F)F)cn2)CC1)c1ccc(F)cc1`: the B-score was 0.96. On to `Cc1nnnn1/C(=C\c1ccccc1)C(=O)OCC(=O)N1CC2(C)CC1CC(C)(C)C2` (configuration not stated), for which the B-score is -4.63 (active). On to `Cc1ccc(C)c(-c2nnc(NC(=O)CS(=O)(=O)c3ccccc3)o2)c1`, for which the B-score is 1.4. Take `Cc1nc(N)[nH]c(=O)c1Oc1cccc(C(F)(F)F)c1`: the B-score was 0.08. Turning to `CC(OC(=O)CCCc1c[nH]c2ccccc12)C(=O)Nc1ccc(S(N)(=O)=O)cc1` (configuration not stated), the B-score is -0.01. Take `CN(c1ccc(OCC(=O)O)cc1)S(=O)(=O)c1ccc2ccccc2c1`: the B-score is -1.8. With `O=C(Cc1cccc2ccccc12)NCCC1=CCCCC1`, the B-score was -1.35. Regarding `COc1ccc(C(=O)OCC(=O)c2ccc(Cl)s2)c(OC)c1OC`, the B-score was 1.46. The same measure for `COc1ccc(C)cc1S(=O)(=O)Nc1cc2c3c(c1)CCC(=O)N3CCC2`: 0.54; for `CCOc1ccc(NC(=O)COc2ccc(C(=O)N3CCC(C(N)=O)CC3)cc2OC)cc1`: 1.65; for `CN(CC#CCC(c1ccccc1)c1ccccc1)C(C)(C)C`: -5.14 (active). In the case of `COc1ccc(CNC(=O)Cc2ccc(-c3ccccc3)cc2)cc1OC`, the B-score was 0.77. For the compound `Brc1cnc2ccccc2c1N1CCCCC1`, the B-score is 0.77. In the case of `COc1ccc(N2CC(NS(=O)(=O)c3ccc4ccccc4c3)CC2=O)cc1` (configuration not stated), the B-score was 0.13. As for `COc1cccc(CN(C)CC(O)COC(c2ccccc2)c2ccccc2C)c1` (configuration not stated), the B-score was -9.28 (active). In the case of `Cc1ccc(S(=O)(=O)N2CCN(C(=O)Cc3sc(C)nc3-c3ccc(F)cc3)CC2)c(C)c1`, the B-score is -0.03.

As for `O=C(Nc1ccc(-c2cscn2)cc1)C1CCCN(Cc2ccc(CO)o2)C1` (configuration not stated), the B-score was -0.77. Under `Cc1cc(C)nc(SCc2nnc(SCC(=O)OC3CCCCC3)o2)n1` stands -6.39 (active); under `CCOC(=O)c1cc(NC(=O)c2cccnc2)ccn1`, 0.04; under `COc1ccc(-c2nn(-c3ccccc3)cc2/C=C2/SC(=S)N(CCCC(=O)O)C2=O)c(C)c1`, 0.15. For the compound `CCCCC(=O)NCc1ccc(F)cc1`, the B-score is 0.15. As to `Cc1ccc2nc(Nc3ccccc3O)nc(-c3ccccc3)c2c1`, the B-score was -0.47. Under `Cc1c(Cl)cccc1NC(=S)NCC(O)c1ccccc1` (configuration not stated) stands -4.47 (active).

With `CCN(CC)C(=O)CN(c1cccc([N+](=O)[O-])c1)S(=O)(=O)c1ccccc1`, the B-score was 1.08.

With `COc1ccc(OC)c(NC(=S)N2CCc3ccccc3C2)c1`, the B-score was 0.14.

Regarding `CN(N)c1nc(N2CCCC2)nc(N2CCCC2)n1`, the B-score was 0.28. Under `O=C(Nc1ncccc1O)c1ccc(S(=O)(=O)N2CCCC2)cc1` stands -0.16.

In the case of `CCCCCCCCn1c2c(c(=N)c3c1CCC3)CCCC2`, the B-score is -14.8 (active). As to `O=C(CSc1nnc(-c2cccs2)n1Cc1ccco1)c1ccc2c(c1)OCO2`, the B-score was -4.78 (active).

For `Cc1ccc2c(C)c(C(=O)N3CCN(c4ccncc4)CC3)oc2c1C`, the B-score is -0.57. Turning to `Cc1ccc(Nc2c3c(nc4ccccc24)CCC3)cc1`, the B-score is -15.2 (active). The same measure for `NC(=O)CSc1nnc(NC(=O)c2ccc3ccccc3c2)s1`: 1.23; for `CC1C(=O)N2CCCc3cc(S(=O)(=O)NCc4ccc(F)cc4)cc1c32` (configuration not stated): -0.21; for `CCN1C(=O)[C@@H]2[C@@H](c3ccc(-c4ccccc4)cc3)N3CCCC[C@@]3(C(=O)OC)[C@@H]2C1=O`: 2.48. As to `COc1ccc(CCN=C2SCC(=O)N2Cc2ccccc2)cc1OC`, the B-score is -8.95 (active).

For `C=CCNC(=O)COc1coc(CN2CCN(Cc3ccccc3)CC2)cc1=O`, the B-score is 0.45. For the compound `Cc1ccc(NC(=O)c2cnc(SCC(=O)NCC3CCCO3)n(C)c2=O)cc1` (configuration not stated), the B-score is 0.42. For the compound `COc1cc(CNCc2cccs2)cc(Br)c1OC`, the B-score was -1.78.

For `CN1c2ccccc2-c2nc3ccccc3n2C1c1ccco1` (configuration not stated), the B-score is -4.99 (active).

In the case of `CC(=O)Nc1ccc(Nc2c3ccccc3nc3ccccc23)cc1`, the B-score was 0.07. Consider `CCS(=O)(=O)c1cc([N+](=O)[O-])c(Sc2ccccc2N)s1`, for which the B-score was 0.71.

In the case of `O=C1[C@H]2[C@@H](c3ccc(Cl)cc3)N3C(=O)N(c4cccc(F)c4)C(=O)[C@@]3(Cc3ccccc3)[C@H]2C(=O)N1C1CCCCC1`, the B-score was 1.66. `COc1ccc(CCNC2=C(Cl)C(=O)N(Cc3ccccc3)C2=O)cc1OC`: the B-score was -1.89.

As for `CC(C)c1ccc(S(=O)(=O)N2CCN(C(=O)CN3C(=O)NC(C)(c4ccccc4)C3=O)CC2)cc1` (configuration not stated), the B-score was -0.17. Consider `CCN(CC(=O)NCc1cccs1)C(=O)c1ccc(OC)c(S(=O)(=O)N2CCOCC2)c1`, for which the B-score was -0.52. Turning to `COc1ccccc1OCCNCC(O)COc1cccc2[nH]c3ccccc3c12` (configuration not stated), the B-score was -4.77 (active). Regarding `CC(C)(C)C(=O)Cn1c(NCCO)nc2ccccc21`, the B-score was -0.4. Regarding `CC1CCN(C(=O)COC(=O)c2cc(S(=O)(=O)N3CCOCC3)ccc2Cl)CC1`, the B-score is -1.43. Under `COc1ccc(S(=O)(=O)NCC(c2ccc(C)cc2)N2CCN(C)CC2)cc1OC` (configuration not stated) stands 1.23; under `CC(C)(c1ccccc1)c1ccc(OCCN2CCCC2)cc1`, -6.84 (active). For `CC1CN(S(=O)(=O)c2ccccc2)C(C)CN1S(=O)(=O)c1ccccc1` (configuration not stated), the B-score was -1.27. The same measure for `CC(CN1CCCCC1)c1ccccc1` (configuration not stated): -0.88.

For `COc1cccc2[nH]c(C(=O)NCCc3ccccc3)cc12`, the B-score was 0.06.

`c1ccc(CSc2nnc(-c3ccco3)n2Cc2ccccc2)cc1`: the B-score was -8.28 (active). For the compound `COc1cccc(CN(C)C(=O)CC23CC4CC(CC(C4)C2)C3)c1OC`, the B-score is 0.01. The same measure for `CCOc1cc(/C=N/NC(=O)c2cccc(S(=O)(=O)N3CCOCC3)c2)ccc1OCC(=O)N(C)C`: 0; for `COc1ccc(NC(=O)CSc2nnc(Cc3ccccc3)c(=O)n2N)cc1`: -1.28. For the compound `Cc1ccc(S(=O)(=O)NCCC(=O)NNC(=O)C2COc3ccccc3O2)cc1` (configuration not stated), the B-score was -0.97. With `O=C(/C=C/c1ccc(Cl)cc1Cl)c1cccnc1`, the B-score is -4.49 (active). Under `O=C1CC2(CCN(C(=O)COc3ccc(F)cc3)CC2)Oc2ccccc21` stands -0.48; under `CCCCN(C(=O)c1ccc(S(=O)(=O)N2CCOCC2)cc1)C1CCS(=O)(=O)C1` (configuration not stated), -1.08; under `CCn1c(SCC(=O)c2ccc3ccccc3c2)nnc1-c1cccs1`, -2.71. As for `Cc1ccc(-c2nn(-c3ccc(F)cc3)cc2C(=O)NCC(c2cccs2)N2CCOCC2)cc1` (configuration not stated), the B-score is 1.38. Under `COc1cc(C(=O)OCC(=O)N(CC(C)C)C2CCS(=O)(=O)C2)ccc1OCC(C)C` (configuration not stated) stands 1.65; under `Cn1c(-c2ccco2)nc2cc3ccccc3cc21`, 0.04.

Take `CC(C)(C)N(CC#CCC(O)(c1ccccc1)C1CCCC1)CCO` (configuration not stated): the B-score was -0.14. Consider `CSc1ccc(CN(C)CC(=O)NCc2ccc(F)cc2)cc1`, for which the B-score is -4.3 (active).
